Compound activity from PubChem.
Sampled rows, rich in hits. Any-hit rate of the full collection: about 7.9%.
HT1080 IDH1KD tx – HT-1080 IDH1 knockdown cell toxicity (counter line); AID 686971; 2% of 360,000 active; HT-1080 IDH1 knockdown viability, ATP luminescence, 48 h; Potency, µM (highest dose often 46.1 µM), for the others: top-dose activity, negative = toxicity, usual class: cytotoxic;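 further: 0% = DMSO wells and -100% = cell-free medium wells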
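Cytotoxicity counter-line: IDH1KD HT-1080, 48 h, CellTiter-Glo. Curves classed by r2, magnitude and activity.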
KB-3-1 tox – KB-3-1 parental cell cytotoxicity | 1.4% of 400,000 active | Potency, µM (highest dose often 46.1 µM), most hits filed as cytotoxic | KB-3-1 viability, CellTiter-Glo ATP luminescence, 72 h | AID 1347075; further: on the % scale 0 is the no-effect control and ±100 the full control effect; nearly all actives have a fitted effect of over 60% in size
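Viability of parental KB-3-1 cells, measured by CellTiter-Glo luminescence, followed a 72 h incubation at 37 °C with pinned compounds in phenol-red-free DMEM containing 10% FBS.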
HT1080-NT tox – kills 2HG-producing HT-1080-NT fibrosarcoma cells | Potency, µM (series often up to 46.1 µM), for the others: at the highest dose activity, negative = less viability, most hits filed as cytotoxic | 1.6% of 360,000 active | HT-1080-NT fibrosarcoma viability, CellTiter-Glo ATP luminescence, 48 h;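 further: NT is the 2HG producing partner of a matched IDH1 knockdown line; 0% = DMSO-treated cells and -100% = media-only wells without cells; nearly all actives have a fitted effect of over 55% in size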
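Compounds were tested in concentration-response format on HT-1080-NT cells for 48 hours at 37 degrees C. Cell viability came from CellTiter-Glo luminescence; curves were classified by r2, response magnitude and activity.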
MCF10A rerep – induces DNA re-replication in MCF 10a normal breast cells. MCF 10A DNA re-replication, Hoechst nuclear intensity, 48 h. AID 624296. Potency, µM (doses to about 46.1 µM), without a hit: top-dose activity, positive = re-replication, actives largely listed as activators. 2.9% of 350,000 active; further: % of control where 0% means no effect; nearly all actives have a fitted effect of over 50% in size
KB-V1 cytotox – kills drug-selected multidrug resistant KB-V1 cells; Potency, µM (series often up to 46.1 µM), actives largely listed as cytotoxic; KB-V1 MDR cells viability, CellTiter-Glo, 72 h; AID 1347076; 3.4% of 400,000 active; further: on the % scale 0 is the no-effect control and ±100 the full control effect; nearly all actives have a fitted effect of over 60% in size
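KB-V1, DMEM (no phenol red) + 10% FBS; cpd pin-transferred, titration series; 72 h, 37 degrees C; CellTiter-Glo, luminescence. Data normalized, curve-fit.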
SW480 rerep – inducers of DNA re-replication in SW480 colon cancer cells | 1.8% of 340,000 active | SW480 DNA re-replication, Hoechst DNA content imaging, 48 h | Potency, µM (top dose mostly 46.1 µM), for the others: at the top dose re-replication activation, actives largely listed as activators | AID 624297; further: % of control where 0% means no effect; nearly all actives have a fitted effect of over 55% in size
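Per well, 250 cells were exposed to pinned compound for 48 hr. Nuclear DNA was visualised with Hoechst (40 min, 37 C) and total object intensity recorded by fluorescence scanning.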
The depositor's hits bear a star; i = inactive; ? = inconclusive; · = no result shown. The call rests on the fitted dose curve; in most records, active means well fitted curve in the direction sought with a large enough effect; inconclusive means small, poorly fitted or top-dose-only effect, or another doubt; inactive means no such curve, though single readings can be large; an effect the other way counts as inactive or inconclusive. Potency means the concentration at half of the fitted maximal effect.

SMILES	HT1080 IDH1KD tx	KB-3-1 tox	HT1080-NT tox	MCF10A rerep	KB-V1 cytotox	SW480 rerep
CN(C)/C=C1/OC(=O)C(C#N)=C1c1ccc(Cl)cc1	14%	i	-2%	18µM*	i	?
COc1ccccc1CNC(=O)Nc1ccc2c(c1)N(C)C(=O)c1ccccc1S2	·	i	·	·	i	·
COc1ccccc1C(=O)NCC(=O)N/N=C/c1ccc2c(c1)OCO2	21µM*	?	?	?	i	?
COc1ccccc1N1CCN(S(=O)(=O)c2ccc([N+](=O)[O-])cc2)CC1	5%	i	3%	·	i	·
CCOC(=O)N1CCC(n2c(SCC(=O)OCc3ccccc3)nc3ccsc3c2=O)CC1	-24%	i	-4%	1%	i	-1%
COc1cc(C(O)c2nc(-c3cc4ccccc4o3)cs2)ccc1F (stereo not given)	?	i	?	·	i	·
O=C(NC(=S)Nc1ccccc1)c1cc(-c2ccccc2)nc2ccccc12	-11%	i	-6%	16%	i	10%
Cc1cccc(NNC(=S)Nc2ccccc2)c1	-20%	i	-16%	·	i	·
O=C1CCN(Cc2ccccc2)CCN1[C@H](CO)Cc1ccccc1	7%	i	-1%	-35%	?	5.2µM*
CCOC(=O)N1CCN(C(=O)C2CCCN(S(=O)(=O)c3ccc(C)cc3)C2)CC1 (stereo not given)	0%	i	12%	-4%	3.7µM*	-6%
CC(C)OCCCNc1ncnc2c1[nH]c1ccccc12	?	7.3µM*	?	-5%	?	0%
Cc1nn(CC(=O)N2CCN(c3ccc(Cl)cc3)CC2)c(=O)c2cccn12	1%	i	7%	-1%	i	0%
